Source: PubChem BioAssay (EPA / NIEHS)
Several values for one entry are separate records, joined by “and”; a condition that tells them apart may be missing. Equal values may be shown once. Results filed as inconclusive are left out. Activity calls are given as the source filed them. How the source made its calls: active means hit-call score of the fitted dose curve at least 0.9, where 1 is the maximum; inconclusive means response in the unintended direction; inactive means score below 0.9.

Molecular target: Estrogen receptor (Homo sapiens) (UniProt P03372)
Assay: ATG_hERa_XSP2: Attagene TRANS-FACTORIAL Multi-Species (XSP2) HepG2 Assay for human Estrogen Receptor (ERa) (AID 2283827)
Protocol: ATG_XSP2_multi-species_TRANS is a cell-based, multiplexed assay created by modifying the existing Attagene TRANS-FACTORIAL system to include a panel of nuclear receptors from some or all the following species: human (Homo sapiens), mouse (Mus musculus), frog (Xenopus laevis), zebrafish (Danio rerio), chicken (Gallus gallus), and turtle (Chrysemys picta). The ECOTOX-FACTORIAL format uses HepG2, a human liver cell line, with measurements taken at 24 hours after chemical dosing in a 24-well plate. Xsp2 included 3 nM 6-alpha-fluorotestosterone and 1.5 nM norgestrel to stimulate the androgen receptor.ATG_hERa_XSP2 is one of 29 assay components measured or calculated from the ATG_XSP2_multi-species_TRANS assay. It is designed to make measurements of mRNA induction, a form of inducible reporter, as detected with fluorescence intensity signals by Reverse transcription polymerase chain reaction (RT-PCR) and Capillary electrophoresis technology.The assay endpoint ATG_hERa_XSP2 was analyzed in the positive analysis fitting direction relative to DMSO as the negative control and baseline of activity. Using a type of inducible reporter, measures of mRNA for gain-of-signal activity can be used to understand the reporter gene at the transcription factor-level as they relate to the gene ER. Furthermore, this assay endpoint can be referred to as a primary readout, because this assay has produced multiple assay endpoints where this one serves a reporter gene function. To generalize the intended target to other relatable targets, this assay endpoint is annotated to the nuclear receptor intended target family, where the subfamily is steroidal.
Human liver HepG2 cells are transiently transfected with multiple reporter transcription units (MRTUs) in 6-well plates using FuGene 6 reagent (Roche; 3 ml FuGene/1 mg DNA). The MRTU constructs are regulated by a cis-regulating element (promoter). […] A major difference between the CIS and TRANS system is that in CIS activities of endogenous TFs are measured, whereas the TRANS assay evaluates changes in activities of exogenous, chimeric NR-Gal4 proteins. […] At the end of 24 hour incubation, total RNA was isolated using TriZol reagent (Invitrogen). The isolated RNA is then reverse-transcribed using oligo(dT) primer and Mo-MLV reverse transcriptase (Invitrogen) with DNAse I (Ambion) treatment for 30 min. The one-tenth of the produced cDNA was amplified by PCR using Taq DNA polymerase (Invitrogen) and two reporter sequence-specific primers. The PCR products were fluorescently labeled by primer extension with 6-arboxyfluorescein (6-FAM) 5'-labeled reporter sequence-specific primer (2 min at 95 C, 20 s at 68 C and 10 min at 72 C) and these products were digested with 5U of HpaI (New England Biolabs) for 2h at 37 C. The fragments were purified using Qiaquick PCR columns (Qiagen), analyzed on an ABI 3130xL genetic analyzer (Applied Biosystems) with peak positions identified by using a set of X-rhodamine (ROX)-labeled MapMarker1000 molecular weight standards (BioVentures). The raw capillary electrophoresis data was processed using Attagraph software (Attagene).

Sequence of Estrogen receptor (Homo sapiens) (P03372 whole entry, looked up): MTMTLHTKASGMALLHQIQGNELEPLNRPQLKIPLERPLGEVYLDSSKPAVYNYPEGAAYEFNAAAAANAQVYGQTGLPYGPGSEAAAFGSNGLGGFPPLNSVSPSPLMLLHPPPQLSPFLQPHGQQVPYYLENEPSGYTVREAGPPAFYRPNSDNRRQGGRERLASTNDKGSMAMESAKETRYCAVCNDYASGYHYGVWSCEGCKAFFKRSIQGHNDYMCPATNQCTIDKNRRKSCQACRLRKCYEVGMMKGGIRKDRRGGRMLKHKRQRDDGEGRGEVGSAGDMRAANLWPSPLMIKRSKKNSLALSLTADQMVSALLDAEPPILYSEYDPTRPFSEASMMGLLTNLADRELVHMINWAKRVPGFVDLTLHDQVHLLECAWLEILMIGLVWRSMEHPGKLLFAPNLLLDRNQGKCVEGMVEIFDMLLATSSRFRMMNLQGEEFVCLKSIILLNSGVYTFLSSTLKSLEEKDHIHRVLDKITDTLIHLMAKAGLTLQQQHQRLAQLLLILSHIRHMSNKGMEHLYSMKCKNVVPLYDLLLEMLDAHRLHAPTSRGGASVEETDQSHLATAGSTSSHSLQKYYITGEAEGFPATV

Structure (SMILES) | outcome | AC50
CC(=O)S[C@@H]1CC2=CC(=O)CC[C@]2(C)[C@H]2CC[C@@]3(C)[C@@H](CC[C@@]34CCC(=O)O4)[C@H]12 | inactive | –
CSC(=O)c1cccc2nnsc12 | inactive | –
CN(C)C(=O)Nc1ccc(Cl)c(Cl)c1 | – | 47.1 µM (active) and 48.1 µM (active)
N[C@@H](Cc1cc(I)c(Oc2ccc(O)c(I)c2)c(I)c1)C(=O)O | – | 351 nM (active) and 1.72 µM (active)
CCN(Cc1c(F)cccc1Cl)c1c([N+](=O)[O-])cc(C(F)(F)F)cc1[N+](=O)[O-] | – | 1.49 µM (active) and 1.53 µM (active)
CC1(C)C(C=C(Cl)Cl)C1C(=O)OCc1cccc(Oc2ccccc2)c1 (stereo not given) | – | 7.48 µM (active)
O=C(c1ccc(O)cc1O)c1ccc(O)cc1O | – | 3.02 µM (active)
C#C[C@]1(O)CC[C@H]2[C@@H]3CCC4=CC(=O)CC[C@@H]4[C@H]3CC[C@@]21CC | – | 114 nM (active) and 35.2 nM (active)
CC(C)CCCCCCc1ccc(O)cc1 | – | 0.768 µM (active)
CCCCC(CC)CN1C(=O)C2C3C=CC(C3)C2C1=O (stereo not given) | – | 2.56 µM (active)
